Data on 54 compounds can be found in PubChem BioAssay AID540277 (National Center for Advancing Translational Sciences (NCATS), 2011).

Out of some 320,000 compounds screened, about 55 (0.02%) were called active. Inconclusive results (about 3%) are left out. The sample holds actives, similar compounds and a random draw of the others, so the mix is not that of the screen. Values without a mark were called inactive. No stated cut-off is given here; in the data, active means potentiation above about 80%; inconclusive means between about 30% and that limit; inactive means weaker than that.

Chain of Transient receptor potential cation channel subfamily V member 1 (Homo sapiens) (Q8NER1 whole entry, looked up): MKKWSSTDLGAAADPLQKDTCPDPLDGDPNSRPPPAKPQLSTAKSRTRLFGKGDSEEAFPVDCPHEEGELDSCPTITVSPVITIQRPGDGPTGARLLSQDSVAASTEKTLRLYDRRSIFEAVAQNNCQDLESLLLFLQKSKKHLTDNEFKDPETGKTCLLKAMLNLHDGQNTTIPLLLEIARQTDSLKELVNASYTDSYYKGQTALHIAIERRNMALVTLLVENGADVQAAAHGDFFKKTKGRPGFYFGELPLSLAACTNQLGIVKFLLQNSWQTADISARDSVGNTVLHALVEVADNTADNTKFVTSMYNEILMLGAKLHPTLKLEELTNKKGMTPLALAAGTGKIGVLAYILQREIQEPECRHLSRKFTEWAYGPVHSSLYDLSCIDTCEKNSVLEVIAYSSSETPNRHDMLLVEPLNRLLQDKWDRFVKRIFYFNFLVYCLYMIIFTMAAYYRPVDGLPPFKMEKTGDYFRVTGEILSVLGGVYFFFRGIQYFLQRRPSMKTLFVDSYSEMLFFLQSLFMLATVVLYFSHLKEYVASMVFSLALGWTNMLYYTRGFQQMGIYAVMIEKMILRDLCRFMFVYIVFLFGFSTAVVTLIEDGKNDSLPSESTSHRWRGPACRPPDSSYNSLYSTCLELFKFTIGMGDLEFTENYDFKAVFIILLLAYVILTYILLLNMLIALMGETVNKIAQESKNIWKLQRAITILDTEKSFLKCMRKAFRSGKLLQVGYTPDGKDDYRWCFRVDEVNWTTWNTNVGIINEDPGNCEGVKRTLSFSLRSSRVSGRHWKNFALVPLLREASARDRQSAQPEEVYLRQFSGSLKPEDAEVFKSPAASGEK

The target in this assay is Transient receptor potential cation channel subfamily V member 1 (Homo sapiens) (UniProt Q8NER1). In words: HTS Assay for Compounds that Act as Potentiators of the Vanilloid Receptor 1. Further: 0% is about no effect. As to conditions: TRPV1-expressing cells, Fluo-8 calcium influx, capsaicin EC20 potentiation; at 8.33 µM; active compounds read high. The source says:
The transient receptor potential ion channel, family V, number 1, (TRPV1) is one of the most important molecular transducers of painful stimuli and a potential target for analgesic drug development. Although recent clinical trials with orthosteric antagonists have not produced a successful drug because of a hyperthermia side effect and their tendency to block thermal noxious pain, this ion channel is undeniably well placed in the pain pathway, and the idea of blocking pain signals before they enter the CNS is an excellent concept and of proven efficacy when TRPV1 agonists are used. We propose a new approach involving allosteric modulation to impose an activity-dependent constraint within the context of inflammation and tissue damage that would alter the responsiveness of the channel in a way that an orthosteric vanilloid antagonist cannot achieve. We believe that the allosteric modulator approach has not been explored for this target. The main goal of this proposal is to identify additional, new, potent allosteric modulators of TRPV1 that can be used to investigate TRPV1 function. Our recent report provides evidence of proof of concept, but the compounds are just at the edge of utility in terms of potency. […] The question of whether they can be used as analgesic agents is complex, but if suitable compounds are identified then testing for analgesic properties will be conducted. NIH Chemical Genomics Center [NCGC] NIH Molecular Libraries Probe Centers Network [MLPCN] MLPCN Grant: MH089480-1A1 Assay Submitter (PI): Michael Iadarola, National Institute of Dental and Cranofacial Research
Upon TRPV1 activation in TRPV1 cells, the channel opens and extracellular cations flow through the channel into the cytosol. A calcium binding dye (Fluo-8) becomes fluorescent when bound to calcium. This dye is pre-loaded into cells and is used as a marker for calcium influx. The amount of accumulated calcium is precisely quantified using the FDSS kinetic reader and the calcium dye. For the HTS assay, freshly prepared cells are plated at a density of 2000/well in 3 ul medium in 1536-well plates and cultured overnight at 35.5C. Cells will be loaded with 1 ul of the homogeneous calcium dye (ABD Bioquest) at room temperature for 40 to 90 minutes. Plates will be loaded into the FDSS kinetic reader and a 1 sec / cycle for 10 second baseline signal will be measured. Compound library will then be added with a pintool at 23 nl and measured kinetically for 3 minutes. This portion of the read is considered the agonist portion of the screen. Following the 3 minutes of incubation, an on board pipettor will deliver 1 ul of capsaicin for a final concentration equal to the EC20. Signal will be measured kinetically for an additional 2 minutes. This portion of the read is considered the allosteric enhancer portion of the screen. The FDSS reader has a standard filter set capable of measuring calcium bound Fluo-8 (ex=480 and em=520 nm).
For the compound `COc1cccc(C(=O)c2sc3nc(-c4ccccc4)cc(C(F)(F)F)c3c2N)c1`, the potentiation is -4.5%.

Consider `N#Cc1ccccc1S(=O)(=O)N1CCN(Cc2c(O)ccc3ccccc23)CC1`, for which the potentiation was 0.42%.

On to `CCCCn1nc(C(=O)Nc2cccc(C(=O)NC3CC3)c2)c2ccccc2c1=O`, for which the potentiation is -5.5%.

As to `COC(=O)c1sc2[nH]c(=S)n(N)c(=O)c2c1C`, the potentiation was -11.7%.

As to `CN(C(=O)CSc1nnc(-c2ccc(C(C)(C)C)cc2)n1C)C1CCS(=O)(=O)C1` (centres undefined), the potentiation was -2.39%.

With `CCc1sc(C(=O)N2CCN(CC(=O)Nc3cccc(F)c3)CC2)cc1C`, the potentiation was -11.7%.

For the compound `CC(C)c1ccc(S(=O)(=O)N2CCN(C(C)C(=O)NC3CCCC3)CC2)cc1` (centres undefined), the potentiation was -15.2%.

Regarding `CCCCn1c(SCC(=O)N2CCCC2=O)nc2cc(S(N)(=O)=O)ccc21`, the potentiation is -9.34%.

For the compound `Cc1ccc(NC(=O)Cn2c(C)csc2=O)cc1`, the potentiation is 15%.

For `CC(C)Cc1nnc(NC(=O)CCNC(=O)c2ccccc2Cl)s1`, the potentiation is 6.33%.

Take `O=C(O)c1ccccc1N=N/C(=N/Nc1cc(S(=O)(=O)O)ccc1O)c1ccccc1`: the potentiation is 1.2%.

On to `COc1ccc(S(=O)(=O)N2CCOCC2)cc1NC(=O)CC1CC2CCC1C2` (centres undefined), for which the potentiation is 2%.

With `COc1cccc(-n2c(SCC(=O)NC3CCS(=O)(=O)C3)nc3ccccc3c2=O)c1` (centres undefined), the potentiation is 7.53%.

As to `CCN(CC)S(=O)(=O)c1ccc(OC)c(NC(=O)CCc2c(C)noc2C)c1`, the potentiation was -15%.

For the compound `Cc1cc(C(=O)Nc2nnc(C3CC3)s2)c(C)s1`, the potentiation was 9.37%.

Regarding `CCNC(=O)N1CCN(S(=O)(=O)c2ccc3c(c2)OCCCO3)CC1`, the potentiation was 4.26%.

Consider `COc1cccc(NC(=O)COC(=O)/C=C/c2ccco2)c1`, for which the potentiation was 11%.

Turning to `CC1CN(/C=C/C(=O)C(F)(F)F)CC(C)O1` (centres undefined), the potentiation was 11.7%.

Turning to `O=S(=O)(Nc1cccc2cccnc12)c1cccc2cccnc12`, the potentiation is 16.1%.

In the case of `O=C(Nc1ccccc1N1CCOCC1)c1ccncc1`, the potentiation is 17.2%.

As for `COc1ccc(S(=O)(=O)N2CCOCC2)cc1NC(=O)Cc1coc2cc(C)ccc12`, the potentiation was 4.1%.

As for `O=C(Nc1cccc2cccnc12)C(F)(F)F`, the potentiation was 13.4%.

For the compound `COc1cccc(C(=O)n2ccc(-c3cccs3)n2)c1`, the potentiation is -6.21%.

Turning to `CC(=O)NCC(=O)N(Cc1ccco1)C1(C(=O)NC2CCCC2)CCCCC1`, the potentiation was 85.2% (active).

Regarding `CCN(CC(=O)NCc1cccs1)C(=O)/C=C/c1ccc(C)cc1`, the potentiation was -0.0424%.

As to `Cc1ccc(-n2nc(C)c(C(=O)O)c2-n2cccc2)cc1`, the potentiation is 21.9%.

Turning to `O=C(COC(=O)Cc1ccccc1F)NCCc1ccccc1`, the potentiation is -16%.

In the case of `O=C(OCC(=O)N1CCc2ccccc21)C1CCCN1S(=O)(=O)c1ccc(Cl)cc1` (centres undefined), the potentiation is -3.33%.

As to `CCOc1cc(/C=C(/C#N)c2ccc(Cl)cc2)cc(Cl)c1OCC(=O)O`, the potentiation was 12.2%.

Consider `CC(C(=O)Nc1ccc(S(=O)(=O)N2CCCC2)cc1)N(C)Cc1ccc(F)cc1` (centres undefined), for which the potentiation was -18.2%.

With `COc1ccc(S(=O)(=O)Nc2cccc3cccnc23)c(N)c1`, the potentiation was 13.6%.

For the compound `CCOCc1c(C(=O)N2CCN(Cc3ccc(Br)s3)CC2)oc2ccccc12`, the potentiation was -19.8%.

For `CN(Cc1cccs1)C(=O)CN1C(=O)c2ccccc2S1(=O)=O`, the potentiation was -1.15%.

As to `COc1ccccc1C(=O)NCC(=O)OCC(=O)Nc1nnc(-c2ccccc2)o1`, the potentiation is 8.76%.

For the compound `Cc1ccc(-c2nn(-c3ccccc3)cc2C(=O)NC2CCC(O)CC2)cc1` (centres undefined), the potentiation is -7.64%.

In the case of `COc1ccc(S(=O)(=O)N2CCOCC2)cc1NC(=O)c1ccc(OCC(C)C)c(OC)c1`, the potentiation was -5.7%.

Consider `Oc1ccc(Cl)cc1C1C=C(c2ccc3c(c2)OCO3)NC(c2c(F)cccc2Cl)N1` (centres undefined), for which the potentiation was 25.7%.

Regarding `Cc1ccc(C(=O)Nc2ccn(C)n2)cc1`, the potentiation is 6.57%.

As to `CCOC(=O)C1=C(COC(=O)[C@H](C)NS(=O)(=O)c2ccccc2F)NC(=O)NC1C` (some centres undefined), the potentiation is -3.56%.

Regarding `COc1ccc(C(=O)OCC(=O)c2cc(C)n(CC3CCCO3)c2C)cc1[N+](=O)[O-]` (centres undefined), the potentiation is 9.08%.

As to `COCCn1c(C)cc(C(=O)CSc2nnc(C3CC3)n2C2CC2)c1C`, the potentiation was -2.92%.

As for `CCc1cc(C(=O)Nc2nnc(C3CC3)s2)sc1C`, the potentiation is -13.7%.

For `O=C(COc1ccccc1Cl)N1N=C(c2cccs2)CC1c1ccco1` (centres undefined), the potentiation is -9.15%.

`NC(=O)C1CCN(C(=O)c2ccc(F)c(S(=O)(=O)N3CCOCC3)c2)CC1`: the potentiation is -7.69%.

`COC(=O)c1ccc(-c2c(-c3ccccc3)ncc3cc(OC)c(OC)cc23)cc1`: the potentiation was -0.0919%.

As for `O=S(=O)(Nc1ccc2nc(N3CCOCC3)sc2c1)c1ccccc1`, the potentiation is 15.8%.

`COc1ccc(-c2sc3ccc(OC)cc3c2C#Cc2ccccn2)cc1`: the potentiation was -1.97%.

Regarding `O=C(COC(=O)c1ccccc1)c1ccc2c(c1)OCCO2`, the potentiation was 3.76%.

In the case of `CC(C)n1ncc2c(C(=O)NCc3ccccc3CN(C)C)cc(C3CC3)nc21`, the potentiation is 3.73%.

For the compound `CCOC(=O)c1cc(OC(=O)c2ccccc2Cl)n(-c2ccccc2)n1`, the potentiation was 0.753%.

In the case of `Nc1cc(N)nc(SCC(=O)Nc2cccc(S(=O)(=O)N3CCCCC3)c2)n1`, the potentiation is 0.644%.

Take `COc1ccc(NC(=O)CC2SC(N3CCCCC3)=NC2=O)cc1OC` (centres undefined): the potentiation was 1.27%.

For `CN(c1ccccc1)S(=O)(=O)c1cccc(NC(=O)Cc2ccc(Cl)cc2)c1`, the potentiation is -2.65%.

As to `COc1ccc(S(=O)(=O)N2CCN(c3ccc(F)cc3)CC2)cc1-c1noc(C)n1`, the potentiation is -6.85%.
